Rows were chosen to be rich in hits. Some 5.4% of all compounds tested hit in one or more screens of this group.
Calb FLC: C. albicans growth modulation with fluconazole. C. albicans CaCi-2 (fluconazole-resistant clinical isolate) + fluconazole, Alamar Blue growth, 48 h. growth inhibition, % (test concentration not listed). hit rate 0.57% among 300,000. AID 1979;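 active = growth inhibition above about 58% in most replicates, limit read from the data, passing the limit was not always enough; inconclusive = exactly half the replicates above a set limit; inactive = most replicates below a set limit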;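 also: all wells also contain fluconazole at 8 µg/ml as a sub-toxic cotreatment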
ALR inh: blocks human ALR sulfhydryl oxidase activity; purified ALR, DTT oxidation, H2O2 HRP-luminol luminescence; inhibition, % (test concentration not listed); hit rate 3.8% among 290,000;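 active = mean replicate inhibition above about 79%, with every replicate also reaching it, limit read from the data; inconclusive = only one of the two criteria met; inactive = mean below limit and not every replicate reaching it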
PP5 inh: inhibitors of human protein phosphatase 5 (PP5); P53041; purified PP5c, OMFP substrate fluorescence; inhibition, % at 6.7 µM; hit rate 0.18% among 320,000;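 active = inhibition above the campaign's mean inhibition across all tested compounds plus 3 SD, cut at about 9.5% in these data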
Target sequence (P53041 whole entry, looked up): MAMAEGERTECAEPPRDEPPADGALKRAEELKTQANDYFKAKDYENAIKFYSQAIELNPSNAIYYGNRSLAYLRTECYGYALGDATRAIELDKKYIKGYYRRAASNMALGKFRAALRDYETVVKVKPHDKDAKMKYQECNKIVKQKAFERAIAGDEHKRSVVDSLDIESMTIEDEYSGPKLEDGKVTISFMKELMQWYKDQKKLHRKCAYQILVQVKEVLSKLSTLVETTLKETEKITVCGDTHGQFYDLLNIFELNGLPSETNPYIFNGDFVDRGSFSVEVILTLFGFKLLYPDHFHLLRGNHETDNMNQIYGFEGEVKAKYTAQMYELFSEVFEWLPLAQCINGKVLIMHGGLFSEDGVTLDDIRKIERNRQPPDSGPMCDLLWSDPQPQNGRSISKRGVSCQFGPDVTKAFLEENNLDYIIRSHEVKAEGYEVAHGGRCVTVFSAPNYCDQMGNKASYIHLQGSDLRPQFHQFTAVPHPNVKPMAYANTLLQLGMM
PP1 inh: PP1-alpha (human) inhibition in PP5 counter-screen; purified PP1alpha, OMFP fluorescence; hit rate 0.9% among 320,000; AID 2235; P62136; inhibition, % at 6.7 µM;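 active = inhibition above the mean inhibition of all tested compounds plus 3 SD, computed separately for each screening campaign, cut at about 15% in these data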
CSC inhib: blocks cancer stem cells; hit rate 1.1% among 300,000; cancer stem cell-like cells viability, luminescence; inhibition, % at 7.5 µM; AID 2717; in the data active = inhibition above about 75%; inconclusive = no clear call, values can overlap the other calls; tested in HMLE shEcad cells
Large screens that a line does not name were inactive.

C=CCSc1nsc(NC(=O)Nc2ccc(F)cc2)n1	CSC inhib 101.0
COc1ccc(N2CCN(C(=O)c3ccc(C(C)(C)C)cc3)CC2)cc1	none
CCOC(=O)c1c(N)ssc1=S	none
CCn1c(Cc2ccccc2)nnc1SCC(=O)NC1CCCC1	none
CCn1c(=NC(=O)c2cccc(N3C(=O)CCC3=O)c2)sc2c(C)ccc(OC)c21	none
Cc1ccc(N/C=C/C(=O)C(C)(C)C)c(O)c1	ALR inh 83
N=c1c2c(-c3ccccc3)c(-c3ccccc3)n(Cc3ccccc3)c2ncn1CCO	Calb FLC 97
Cc1c(C(=O)NN2CCOCC2)cccc1[N+](=O)[O-]	none
CCc1ccc(-c2nc(CS(=O)CC(=O)O)c(C)o2)cc1 (centres undefined)	ALR inh 99
Cc1ccc(NC(=O)Nc2cccs2)c(Cl)c1	none
COc1cc(OC)c(N(C)S(=O)(=O)c2cccc(C(=O)Nc3nc(C)cs3)c2)cc1Cl	none (no result: Calb FLC, ALR inh, CSC inhib)
O=C(O)CCNc1ccc(NCCC(=O)O)c2c1C(=O)c1ccccc1C2=O	ALR inh 99.2
CC(=O)N1CC[n+]2c(-c3ccc(Cl)cc3)csc21	ALR inh 99
CCN(CC(=O)NCc1ccc(F)cc1)C(=O)/C=C/c1ccco1	ALR inh 87.5
O=C(c1cccnc1)N1CCCC(Nc2ccc(F)cc2)C1 (centres undefined)	none
CC(=O)c1sc(NC(=O)COc2ccccc2)nc1C	none
COc1ccc(C(=O)NNC(=O)c2cc3cc([N+](=O)[O-])ccc3oc2=O)cc1OC	none
CCn1c(-c2cc(-c3ccccc3)sc2N)n[nH]c1=S	ALR inh 99
Cc1cc(N/N=C/c2ccc(N(C)C)cc2)c2ccccc2n1	none
Cc1c(Cl)cccc1NC(=O)CSc1sc2c(O)cc(=O)[nH]c2c1C#N	ALR inh inconclusive
CC(C)n1cnc2cc(NCc3ccco3)ccc21	ALR inh 84
COc1ccc(NC2CCCN(C(=O)c3ccc(OC)o3)C2)cc1 (centres undefined)	ALR inh 98.7
Cc1cc(C)c(S(=O)(=O)NCc2cn3ccccc3n2)c(C)c1	none
N/C(COc1cccc(Cl)c1)=N\O	none
O=C(Cc1csc(NC(=O)Nc2ccc(Cl)cc2)n1)NCc1ccccn1	none (no result: ALR inh, CSC inhib)
COc1ccc(NC(=O)CSc2nc(O)cc(=O)n2-c2ccccc2)cc1	ALR inh 99 (no result: PP5 inh, PP1 inh)
C=CCNc1nc(C(=O)OCC(=O)Nc2ccc(S(N)(=O)=O)cc2)cs1	ALR inh 98.3 (no result: Calb FLC)
CSc1ccc(-c2sc(Nc3ccccc3)n[n+]2-c2ccccc2)cc1	PP1 inh 16.6
CC(=O)NNc1nc(-c2ccc(NC(C)=O)cc2)cs1	ALR inh 98.6
Cc1cc(C)c(C(=O)N2CCCC(C(=O)c3cc(F)ccc3F)C2)o1 (centres undefined)	none
Nn1c(-c2ccco2)n[nH]c1=S	none
O=C(Nc1ccc(Cl)cc1)Nc1nnc(SCc2ccc(Cl)cc2)s1	none
CC(C)n1c(NCc2ccc(N(C)C)cc2)nc2ccccc21	ALR inh 93
COc1cc(CN2CCN(Cc3cn(C)c4ccccc34)CC2CCO)cc(OC)c1 (centres undefined)	none
COc1ccc(N(C)S(=O)(=O)c2cccc(C(=O)Nc3nc(C)cs3)c2)cc1	ALR inh 97.4 (no result: Calb FLC)
O=C(Cc1nnc(NC(=O)Nc2ccc(Cl)cc2)s1)NCc1ccccc1	none
Cc1ccc2c(C)c(C(=O)Nc3ccc(S(=O)(=O)Nc4onc(C)c4C)cc3)oc2c1	ALR inh 97
Cn1ccnc1SCC(=O)Nc1nc2ccccc2s1	ALR inh inconclusive
Cc1csc(/C(=N/OC(=O)c2ccco2)C(N)=O)n1	ALR inh 97
Cc1ccc(NC(=S)N(Cc2ccco2)C(C)c2cccs2)c(Cl)c1 (centres undefined)	none
Cc1cccc(C(=O)NC(=S)NNC(=O)c2ccc(Cl)cc2)c1	ALR inh 96.1
Cc1ccc(OCC(=O)NNC(=S)NC(=O)c2cccs2)c(C)c1	ALR inh 98.2, CSC inhib inconclusive (no result: PP5 inh, PP1 inh)
CCOC(=O)N1C(=O)C2(CCCCC2)N(c2ccccc2Cl)C1=S	Calb FLC 100.2
CCCC1=NN2C(=N)/C(=C\c3ccc(SCc4ccco4)o3)C(=O)N=C2S1	Calb FLC inconclusive, ALR inh 99.0, PP1 inh 42.9
CC1CC(C)CN(C(=O)CSc2nnc(N)s2)C1 (centres undefined)	ALR inh 95
Cc1ccsc1C(=O)NNC(=O)CCN1CCN(c2ccccc2)CC1	ALR inh 93.6
CC1CCc2c(sc3nc(CN4CCN(S(=O)(=O)c5ccccc5[N+](=O)[O-])CC4)[nH]c(=O)c23)C1 (centres undefined)	PP1 inh 16
COc1ccc2c(c1)sc1nc(-c3ccccc3)cn12	CSC inhib 91
Cc1nn(C)c(-c2n[nH]c(=S)n2Cc2ccco2)c1Cl	none
Nc1ccc2nc(-c3cccnc3)[nH]c2c1	ALR inh 100 (no result: CSC inhib)
CCCCc1ccc(C(=O)NC(C(=O)O)C(C)C)cc1 (centres undefined)	none
Cc1cc(OCC(=O)NNC(=S)NC(=O)c2cccs2)ccc1Cl	Calb FLC 103.8 (no result: PP5 inh, PP1 inh)
COc1cc(C(C[N+](=O)[O-])c2c(C)[nH]c3ccccc23)ccc1O (centres undefined)	ALR inh 99
Cn1cnc([N+](=O)[O-])c1Sc1nnc(-c2cccnc2)n1C	none (no result: PP5 inh, PP1 inh)
CC(=O)n1nc(-c2ccc(C)cc2)nc1NCc1ccco1	none (no result: ALR inh, PP5 inh, PP1 inh, CSC inhib)
CCC(=O)NNC(=O)CSc1nnc(-c2ccccc2)c(-c2ccccc2)n1	none
COC(=O)c1ccc(NC(=S)Nc2ccccc2)cc1	none
CCOC(=O)c1c(C)[nH]c(C(=O)OCC(=O)N(C)c2c(N)n(Cc3ccccc3)c(=O)[nH]c2=O)c1C	none (no result: Calb FLC)
O=C(COc1ccc(Br)cc1Br)NNC(=O)c1cccs1	none (no result: ALR inh)
CCN(CC)c1ccc(CNc2nc3ccccc3n2C(C)C)cc1	none (no result: ALR inh)
COc1cccc(/C=N/N2C(=O)NC3(CCCCC3)C2=O)c1O	ALR inh 84
COc1ccccc1OCC(=O)Nc1ccc(S(=O)(=O)NC(C)=O)cc1	none
CCN(CC)CCn1c2ccccc2c2n[nH]c(=S)nc21	ALR inh 94
Cc1ccc(CNc2nc(-c3cccs3)nc3ccccc23)cc1	CSC inhib 92.3
Cc1ccc(C(=O)N2CCCC(Nc3ccc(C(C)C)cc3)C2)cn1 (centres undefined)	none (no result: CSC inhib)
O=C(NCCN1CCCCC1)Nc1ccccc1Cl	none
O=C(N/N=C/c1c(Cl)cccc1Cl)c1n[nH]c2c1CCCC2	none
N#C/C(=C\c1cccc(O)c1)C(=O)N1CCCCC1	none (no result: ALR inh)
COc1ccc(-c2nc(NC(=O)c3cc(C(C)(C)C)nn3C)sc2C)cc1	CSC inhib 80.9
CC(=O)Nc1cccc(NC(=O)CSc2ncc(-c3ccc(Cl)cc3)n2Cc2ccco2)c1	ALR inh 92 (no result: Calb FLC)
CCOc1ccc(C(=O)CCC(=O)NNC(=O)CCN2CCN(c3ccccc3)CC2)cc1	ALR inh 95.1 (no result: Calb FLC, PP5 inh, PP1 inh)
O=C(N/N=C/c1ccncc1)NC12CC3CC(CC(C3)C1)C2	none (no result: CSC inhib)
O=C(Nc1cccc(NC(=S)NC(=O)c2cccs2)c1)c1ccccc1	none
CCN(CC)CCOCCOc1cc(C)c(Cl)c(C)c1	CSC inhib 88.7
CCOc1cc(/C=N/NC(=O)CNc2ccc(C)cc2)ccc1OC(=O)c1ccccc1	PP1 inh 15
Cc1cc2c(cc1C)NC(c1cccnc1)C1=C(CC(C)(C)CC1=O)N2 (centres undefined)	ALR inh 93.9 (no result: CSC inhib)

Source: PubChem BioAssay (several laboratories)
